According to PubChem BioAssay AID624169 (The Scripps Research Institute Molecular Screening Center, 2012):
Screen size: about 360,000 compounds; about 2,400 (0.67%) were called active. Only a selection was taken, and actives are over-represented in it overall. Unmarked numbers belong to inactive results.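 The calls were made as follows: active = activation above a run cutoff, the mean activation of all tested compounds plus 3 SD (cut at about 14% in these data); inactive = the rest.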

Target: 5-hydroxytryptamine receptor 2A (Mus musculus) (UniProt P35363)
Assay: activation of mouse 5-HT2A receptor – cell-based, luminescence, primary screen (AID 624169);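 also: 0% = plate median of compound wells and 100% = 30 µM serotonin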
Settings: CHO-K1 mHTR2A beta-arrestin complementation, at 7.6 µM, active compounds read high, percent of 30 µM serotonin response

Sequence of 5-hydroxytryptamine receptor 2A (Mus musculus) (P35363 whole entry, looked up): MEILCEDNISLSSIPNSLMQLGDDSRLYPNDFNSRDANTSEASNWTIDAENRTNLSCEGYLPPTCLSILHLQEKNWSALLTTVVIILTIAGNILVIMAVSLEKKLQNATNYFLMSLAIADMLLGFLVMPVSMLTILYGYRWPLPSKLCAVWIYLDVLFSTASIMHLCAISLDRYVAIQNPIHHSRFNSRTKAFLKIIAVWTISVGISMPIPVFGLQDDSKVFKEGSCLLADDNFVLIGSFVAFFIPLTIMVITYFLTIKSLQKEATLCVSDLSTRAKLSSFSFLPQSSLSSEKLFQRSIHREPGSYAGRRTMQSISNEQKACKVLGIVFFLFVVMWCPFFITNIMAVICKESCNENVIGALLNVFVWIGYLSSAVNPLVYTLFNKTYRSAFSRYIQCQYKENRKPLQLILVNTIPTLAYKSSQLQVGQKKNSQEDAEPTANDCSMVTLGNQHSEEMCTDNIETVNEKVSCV

SMILES	activation
CCCCC(CC)CNC(=O)CCCCn1c(=O)[nH]c2ccsc2c1=O (stereo unspecified)	15.6% (active)
C[C@@H]1CN([C@@H](C)CO)C(=O)c2cc(Br)cnc2O[C@H]1CN(C)Cc1ccc(-c2ccccc2)cc1	-1.74%
CNc1ccc(SC#N)cc1	8.45%
CC(=O)Oc1ccc2c(=O)oc(-c3ccc([N+](=O)[O-])cc3)nc2c1	6.81%
Cc1nnc(C)c2c(C)n(N)c(C)c12	-1.02%
Cc1cc(OCCN2CCCC2)cc(C(C)C)c1	-5.99%
C=CCn1c(=NC(=O)c2ccc(S(=O)(=O)N3CCCC3)cc2)sc2cc(NC(C)=O)ccc21	1.21%
Cc1ccc(CN2CCN(c3ncccn3)CC2)c(C)c1	25.6% (active)
CCc1cc(C(c2ccccc2OC)N2CCOCC2)c(NC(=O)c2ccccc2)s1 (stereo unspecified)	-2.8%
C=C(C)C(=O)Nc1cccc(C2=NOC3(C2)C[C@H](C(N)=O)N(C(=O)C(c2ccccc2)c2ccccc2)C3)c1 (stereo partly specified)	5.68%
Cc1ccc(N2C(=O)C3N=NN(CC(=O)N4N=C(c5cccc6ccccc56)CC4c4ccccc4)C3C2=O)cc1 (stereo unspecified)	17.6% (active)
C=CCn1c(CCNC(=O)c2cccs2)n[nH]c1=S	4%
Cc1ccc(NC(=O)CN(C)Cc2ccc(F)cc2)c([N+](=O)[O-])c1	1.68%
O=C(NCCCN1CCN(c2ccccc2F)CC1)C1CCC(=O)N1C1CCCCC1 (stereo unspecified)	16.5% (active)
Cc1cc(C(=O)OCC(=O)N2C(C)CCCC2C)c2ccccc2n1 (stereo unspecified)	5%
Cc1c(Br)c([N+](=O)[O-])nn1CC(=O)Nc1sc2c(c1C(=O)OC(C)C)CCC(C)C2 (stereo unspecified)	2.43%
CC(=O)Nc1ccc(S(=O)(=O)N2CCC(N(C)CCC(C)C)CC2)cc1	6.97%
CC(C)Oc1ccc(Cc2n[nH]c(=S)n2Cc2ccccc2)cc1Cl	0.66%
CCS(=O)(=O)Nc1ccc(C2=NN(S(=O)(=O)c3ccc(F)cc3)C(c3ccco3)C2)cc1 (stereo unspecified)	-6.66%
Cc1ccc2nc(NC(=O)C3CCN(S(=O)(=O)c4ccc5c(c4)oc(=O)n5C)CC3)sc2c1	-3.71%
Cc1noc(C)c1S(=O)(=O)N(CC(=O)Nc1ccc2c(c1)OCCO2)c1ccc(C(C)C)cc1	18.8% (active)
CSc1ncnc2c1ncn2CCCNCC(C)c1ccccc1 (stereo unspecified)	-3.42%
CCOC(=O)[C@]12CCCC=C1N(Cc1ccc3c(c1)OCO3)C(=O)[C@H](CC(=O)NCc1cccs1)C2	23.4% (active)

SMILES	activation
O=C(NCc1ccccc1CN1CCCC1)C1CCN(S(=O)(=O)c2ccc(Cl)cc2)CC1	-12.7%
COc1cccc(OC)c1OCCN1CCN(C(=O)c2ccco2)CC1	14.4% (active)
CNCC(O)c1ccc(O)c(O)c1 (stereo unspecified)	26.5% (active)
COc1ccc(N(C(=O)CNC(=O)c2ccco2)C(C(=O)NCC2CCCO2)c2ccccc2)cc1Cl (stereo unspecified)	-3.88%
CCOP(=O)(OCC)C(Nc1ccc([N+](=O)[O-])cc1)c1ccc(Cl)cc1 (stereo unspecified)	-5.36%
CC(=O)NCC(=O)N(C)C(C(=O)Nc1ccc2c(c1)OCCO2)c1ccccc1 (stereo unspecified)	1.2%
O=C(CNC(=O)c1cc(=O)[nH]c2ccccc12)Nc1ccc(F)c(F)c1	-0.64%
CCOC(=O)c1cccc(NC(=O)C2CCN(c3ncnc4c3nc3n4CCCCC3)CC2)c1	-3.05%
COc1ccc(C(C)(C)C)cc1NC(=O)CCN1C(=O)C2CCCCC2C1=O (stereo unspecified)	-4.43%
O=C(Nc1cccc(Cc2ccccc2)c1)Nc1ccc2nc([C@@H]3O[C@H](CO)[C@@H](O)[C@H](O)[C@H]3O)[nH]c2c1	-13%
Cc1ccc(/C=C/C(=O)OCC(=O)NCc2ccc(Cl)cc2)o1	-2.51%
CCSCc1nc(N)nc(NCCc2ccccc2)n1	-1.03%
C/C(=N\NC(=O)COc1c(C)cccc1C)c1cccs1	14.4% (active)
CC(C)(C)Oc1ccccc1Nc1nc(NCCO)nc(N2CCCC2)n1	23.9% (active)
CC(C(=O)N1CCc2ccccc21)N(C)CC(=O)Nc1ccc(F)cc1 (stereo unspecified)	-3.41%
CCOc1ccccc1NS(=O)(=O)c1cc2c3c(c1)C(C)C(=O)N3CCC2 (stereo unspecified)	5.3%
CCc1ccccc1NC(=O)CCOc1ccccc1	1.35%
Cn1c2c(c(=O)n(C)c1=O)C1c3ccccc3OCC1C(C)(C)O2 (stereo unspecified)	-0.33%
C/C(CC(=O)NC(C)(C)C)=N\NC(=O)c1ccco1	5.46%
CC(Nc1ccccc1)c1cccnc1 (stereo unspecified)	18.4% (active)
CCN(CCn1cccn1)Cc1nc(-c2ccc(C(=O)OC)cc2)no1	2.48%
Cc1cccnc1C(NC(=O)C1CCN(Cc2ccc(Cl)c(Cl)c2)CC1)c1ccc(Cl)cc1 (stereo unspecified)	16.4% (active)
N#Cc1c(-c2ccc(F)cc2)cc(C2CC2)nc1SCC(=O)c1cccs1	4.09%

SMILES	activation
Cc1ccc(CN2CCN(/N=C/c3ccco3)CC2)c(C)c1	-2.05%
CCCCN1CC(N2CCN(Cc3cccc(C)c3)CC2)CS1(=O)=O (stereo unspecified)	12.1%
O=C(Nc1ccc2sc3ccccc3c(=O)c2c1)c1ccccc1Cl	-3.04%
CCOC(=O)c1sc(NC(=O)CSc2n[nH]c(CC)n2)nc1C	-3.89%
Cc1ccc(C)c(S(=O)(=O)N2CCN(c3ncnc4sccc34)CC2)c1	4.9%
O=C(CCCN1C(=O)c2cccc3cccc(c23)C1=O)N1CCN(Cc2ccc3c(c2)OCO3)CC1	-3.63%
O=S1(=O)CC(N2CCN(Cc3ccccc3F)CC2)CN1Cc1cn(Cc2ccccc2)nn1 (stereo unspecified)	0.73%
CC(=O)Nc1cc(-c2ccccc2F)cn2c(-c3cccc(C(F)(F)F)c3)cnc12	1.96%
Cc1ccc2nc(-c3ccncc3)cc(C(=O)Nc3ccc(OC(F)F)cc3)c2c1	-2.82%
C=CCn1c(=NC(=O)c2cccs2)sc2cc(NC(C)=O)ccc21	23.5% (active)
COc1ccc(C)cc1NC(=O)CSc1nc(SC)ns1	-0.61%
O=C(CNCc1cccs1)Nc1cc(S(=O)(=O)N2CCCC2)ccc1Cl	17.4% (active)
COc1cc(NC(=O)C2CCN(c3cnccn3)CC2)cc(OC)c1	-2.92%
COc1ccc(/C=N/NC(=O)C(C)N(c2ccc(OC)cc2)S(C)(=O)=O)cc1 (stereo unspecified)	-1.2%
C=C1c2c(Cl)ccc(O)c2C(O)=C2C(=O)[C@]3(O)C(O)=C(C(N)=O)C(=O)[C@@H](N(C)C)[C@@H]3[C@@H](O)C12 (stereo partly specified)	-1.23%
CCOC(=O)/C=c1\s/c(=C\c2ccccc2OC)c(=O)n1CC(=O)N1CCOCC1	15.6% (active)
CC(C)CN(C(=O)c1cccc(S(=O)(=O)N2CCCCC2)c1)C1CCS(=O)(=O)C1 (stereo unspecified)	3.09%
O=C(C[C@H]1C[C@@H]2c3cc(NC(=O)C4CCC4)ccc3O[C@@H]2[C@H](CO)O1)NC1CCCCC1	-0.85%
O=C1CCCc2c1[nH]c1ccc(Br)cc21	1.31%
COC(=O)c1ccc2nc(-c3ccccc3)c(Cc3ccc(OC)cc3C)n2c1	-0.62%
Fc1ccc2[nH]c3c(N4CCSCC4)ncnc3c2c1	16.4% (active)
CSc1nsc(SCC(=O)Nc2cc(C(=O)O)ccc2C)n1	15.6% (active)
CCOC(=O)c1ccc(NC(=O)CCn2c(=O)oc3ccccc32)cc1	-5.94%

SMILES	activation
COCCN(CCOC)S(=O)(=O)NC[C@H]1O[C@@H](n2cnc3c(N)ncnc32)[C@H](O)[C@@H]1O	4.4%
CCN(CC)CCn1cnc2c1c(=O)n(CCOC(=O)c1cc(OC)c(OC)c(OC)c1)c(=O)n2C	-1.4%
OC(COCCC12CC3CC(CC(C3)C1)C2)CN1CCCCC1 (stereo unspecified)	-6.43%
COc1ccc(C(=O)Nc2c(N)nc(SCC(=O)N3CCC(C)CC3)[nH]c2=O)cc1OC	3.82%
COc1ccccc1/C=C/C(=O)NC(=S)N1CCOCC1	-0.42%
COc1ccccc1Nc1nnc(SC(C)C(=O)NC2CC2)s1 (stereo unspecified)	14.8% (active)
O=S(=O)(Nc1cccc(-c2ccc(N3CCOCC3)nn2)c1)c1ccc(Cl)c(Cl)c1	-3.29%
C/C(=N\NC(=O)CSc1nc2ccccc2c(=O)n1-c1ccccc1C)c1cccs1	-1%
COc1cccc(C(=O)n2ccc(-c3cccs3)n2)c1	2.87%
O=C(c1ccco1)N1CCN(Cc2cccc(C(F)(F)F)c2)CC1	11.3%
CC(C)CC1C(=O)N(Cc2cn(Cc3ccco3)nn2)CCS(=O)(=O)N1Cc1ccc(-c2ccc(Cl)c(Cl)c2)cc1 (stereo unspecified)	-3.53%
CCCCNS(=O)(=O)c1ccc2nc(SCC(=O)Nc3cc(C)cc(C)c3)[nH]c2c1	12.2%
COc1ccc(/C(O)=C2/C(=O)C(=O)N(c3nc(C)c(C)s3)C2c2ccco2)cc1 (stereo unspecified)	0.59%
Cc1ccc(C(=O)NCC(=O)OCc2nnc(-c3ccccc3)o2)cc1	14.8% (active)
Cc1cc(C=O)c(C)n1-c1ccc(NC2CCCCC2)c([N+](=O)[O-])c1	3.39%
CN1CCN(C(=O)/C(=C\c2cccs2)NC(=O)c2cccs2)CC1	-0.61%
CCOC(=O)[C@]12CCCC=C1N(Cc1ccc3c(c1)OCO3)C(=O)[C@H](CC(=O)N1CCN(C(=O)c3ccco3)CC1)C2	1.52%
O=C(Nc1ccccc1C(=O)O)c1ccc(N2C(=O)C3CC=CCC3C2=O)cc1 (stereo unspecified)	-7.43%
O=C1N(Cc2ccc3c(c2)OCO3)c2ccccc2C1(O)c1c[nH]c2ccccc12 (stereo unspecified)	4.88%
O=C(NNc1cc(Cl)cc(Cl)c1)c1c(F)cccc1Cl	1.49%
Cc1cccc(-n2c(Cc3cc(=O)[nH]c(=O)[nH]3)nnc2SCC(=O)Nc2cccc(C(F)(F)F)c2)c1	3.15%
COc1ccc(N2CCN(S(=O)(=O)c3cc4c5c(c3)C(C)C(=O)N5CCC4)CC2)cc1 (stereo unspecified)	4.42%
